Where “and” joins values, the source holds several entries; their conditions need not be identical. Equal values may be shown once. Out of some 5,500 compounds screened, about 2,000 (36%) were called active. Another 18% or so got no clear call; they are omitted. Rule as the data show it: active = normalized growth mostly below about 0.91 (no sharp cut-off); inconclusive = no clear call, values can overlap the other calls; inactive = mostly above about 0.92. Some of the results follow.
Assay: chemical genetic growth profiling, strain panel (AID 1159580);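 also: tested at 20 µM; growth read once vehicle control cultures reached saturation at 30 °C; 1 = growth at the plate median or of vehicle wells; lower values mean less growth of the strain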
Conditions: S. cerevisiae deletion strains, growth OD

Measured: normalized growth

CCS(=O)(=O)CCn1c([N+](=O)[O-])cnc1C
inactive: locus YAL013W, strain DEP1, stronger effect = lower value 1.03 | locus YAL021C, strain ccr4, stronger effect = lower value 0.999 | locus YAL026C, strain drs2, stronger effect = lower value 0.995 | locus YAL030W, strain snc1, stronger effect = lower value 1.01 | locus YBL061C, strain skt5, stronger effect = lower value 1.01 | locus YBR009C, strain hhf1, stronger effect = lower value 0.962 | locus YBR021W, strain FUR4, stronger effect = lower value 1.01 | locus YBR023C, strain chs3, stronger effect = lower value 0.998 | locus YBR171W, strain sec66, stronger effect = lower value 1 | locus YBR229C, strain ROT2, stronger effect = lower value 1.01 | locus YBR231C, strain swc5, stronger effect = lower value 1 | locus YBR279W, strain paf1, stronger effect = lower value 0.985 | locus YCL011C, strain gbp2, stronger effect = lower value 1 | locus YCL016C, strain dcc1, stronger effect = lower value 1.02 | locus YCL029C, strain bik1, stronger effect = lower value 1.01 | locus YCL061C, strain MRC1, stronger effect = lower value 1.01 | locus YCL069W, strain vba3, stronger effect = lower value 0.974 | locus YCR088W, strain abp1, stronger effect = lower value 0.986 | locus YDL005C, strain med2, stronger effect = lower value 1.01 | locus YDL035C, strain GPR1, stronger effect = lower value 1.04 | locus YDL040C, strain nat1, stronger effect = lower value 0.995 | locus YDL074C, strain BRE1, stronger effect = lower value 1.06 | locus YDL101C, strain DUN1, stronger effect = lower value 1.01 | locus YDL134C, strain PPH21, stronger effect = lower value 1 | locus YDL185W, strain tfp1, stronger effect = lower value 1.02 | locus YDL192W, strain arf1, stronger effect = lower value 1.01 | locus YDR001C, strain nth1, stronger effect = lower value 0.991 | locus YDR069C, strain doa4, stronger effect = lower value 0.977 | locus YDR101C, strain arx1, stronger effect = lower value 1.01 | locus YDR137W, strain rgp1, stronger effect = lower value 0.957 | locus YDR150W, strain NUM1, stronger effect = lower value 1.02 | locus YDR159W, strain sac3, stronger effect = lower value 0.965 | locus YDR162C, strain NBP2, stronger effect = lower value 1.02 | locus YDR195W, strain ref2 0.952 | locus YDR297W, strain sur2, stronger effect = lower value 1 | locus YDR318W, strain mcm21, stronger effect = lower value 1.04 | locus YDR334W, strain swr1, stronger effect = lower value 0.966 | locus YDR335W, strain msn5, stronger effect = lower value 0.993 | locus YDR388W, stronger effect = lower value 1.01 | locus YDR392W, strain spt3, stronger effect = lower value 1.02 | locus YDR502C, strain sam2, stronger effect = lower value 1.01 | locus YEL003W, strain gim4, stronger effect = lower value 0.995 | locus YEL037C, strain rad23, stronger effect = lower value 0.981 | locus YEL061C, strain CIN8 (second series), stronger effect = lower value 0.998 | locus YEL061C, strain CIN8, stronger effect = lower value 1.01 | locus YER015W, strain faa2, stronger effect = lower value 1 | locus YER016W, strain bim1, stronger effect = lower value 1.01 | locus YER110C, stronger effect = lower value 1.02 | locus YER111C, strain swi4, stronger effect = lower value 1.02 | locus YER155C, strain BEM2 (second series), stronger effect = lower value 0.99 | locus YER155C, strain BEM2, stronger effect = lower value 0.996 | locus YER167W, strain BCK2, stronger effect = lower value 1.05 | locus YFR010W, strain ubp6, stronger effect = lower value 0.967 | locus YGL078C, strain dbp3, stronger effect = lower value 1 | locus YGL086W, strain mad1, stronger effect = lower value 1.05 | locus YGL167C, strain pmr1, stronger effect = lower value 0.994 | locus YGL173C, strain kem1, stronger effect = lower value 1.02 | locus YGL227W, strain vid30, stronger effect = lower value 1 | locus YGL240W, strain doc1, stronger effect = lower value 0.977 | locus YGL248W, strain PDE1, stronger effect = lower value 1 | locus YGL253W, strain hxk2, stronger effect = lower value 0.997 | locus YGR078C, strain PAC10, stronger effect = lower value 1.03 | locus YGR135W, strain pre9, stronger effect = lower value 1.01 | locus YGR229C, strain SMI1, stronger effect = lower value 1.02 | locus YGR252W, strain gcn5, stronger effect = lower value 1.01 | locus YHR013C, strain ard1, stronger effect = lower value 1.04 | locus YHR027C, strain rpn1, stronger effect = lower value 1.01 | locus YHR030C, strain SLT2, stronger effect = lower value 1.01 and 0.981 | locus YHR079C, strain IRE1 (second series), stronger effect = lower value 1.02 | locus YHR079C, strain IRE1, stronger effect = lower value 0.957 | locus YHR094C, strain hxt1, stronger effect = lower value 1.01 | locus YHR129C, strain ARP1, stronger effect = lower value 1.01 | locus YHR142W, strain chs7, stronger effect = lower value 1.01 | locus YHR200W, strain rpn10, stronger effect = lower value 1.02 | locus YIL066C, strain RNR3, stronger effect = lower value 1.02 | locus YIL073C, strain SPO22, stronger effect = lower value 1.1 | locus YIL125W, strain kgd1, stronger effect = lower value 1.01 | locus YIR030C, strain dcg1, stronger effect = lower value 1.01 | locus YJL092W, strain hpr5, stronger effect = lower value 1 | locus YJL095W, strain BCK1 (second series), stronger effect = lower value 0.989 | locus YJL095W, strain BCK1, stronger effect = lower value 1.02 and 0.959 | locus YJL115W, strain asf1, stronger effect = lower value 0.98 | locus YJL129C, strain trk1, stronger effect = lower value 1 | locus YJL134W, strain LCB3, stronger effect = lower value 1.01 | locus YJL154C, strain vps35, stronger effect = lower value 0.984 | locus YJL164C, strain tpk1, stronger effect = lower value 1 | locus YJL166W, strain qcr8, stronger effect = lower value 0.996 | locus YJL168C, strain set2, stronger effect = lower value 1.01 | locus YJL187C, strain SWE1 (second series), stronger effect = lower value 1.01 | locus YJR043C, strain POL32, stronger effect = lower value 1.08 | locus YJR066W, strain TOR1, stronger effect = lower value 0.945
